Compound activity deposited in PubChem BioAssay by National Center for Advancing Translational Sciences (NCATS).
TRb SRC2 PPI = inhibitors of human thyroid hormone receptor beta-SRC2 interaction | P10828 | TRbeta-SRC2 peptide binding, fluorescence polarization; receptor liganded with 1 µM T3 | Potency, µM (doses to about 106 µM), for the others: top-dose activity change, negative = inhibition, actives largely listed as inhibitors | actives 0.065% (n = 280,000) | AID 1469;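 note: plate controls were bound peptide for no effect and peptide without receptor for full effect; nearly all actives have a fitted effect of over 50% in size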
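Decrease in fluorescence polarization of 20 nM Texas Red SRC2 coactivator peptide flagged inhibition of its binding to 0.6 uM TRb LBD; 1 uM T3 included, incubation 5 hr, ex 555/em 632 nm.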
RGS12 GoLoco inh = RGS12 GoLoco-Gai1 interaction inhibition; P63096; Gai1:RGS12 GoLoco peptide FP, rhodamine, 10 min; Potency, µM (top dose mostly 61.6 µM), for the others: at the top dose activity, negative = inhibition, usual class: inhibitors; actives 0.44% (n = 230,000); AID 880; active = well fitted inhibition curve with a large enough effect, not every such curve was filed as active; inactive = no such curve, though single readings can be large or run the other way; note: nearly all actives have a fitted effect of over 30% in size
Target sequence (P63096 whole entry, looked up): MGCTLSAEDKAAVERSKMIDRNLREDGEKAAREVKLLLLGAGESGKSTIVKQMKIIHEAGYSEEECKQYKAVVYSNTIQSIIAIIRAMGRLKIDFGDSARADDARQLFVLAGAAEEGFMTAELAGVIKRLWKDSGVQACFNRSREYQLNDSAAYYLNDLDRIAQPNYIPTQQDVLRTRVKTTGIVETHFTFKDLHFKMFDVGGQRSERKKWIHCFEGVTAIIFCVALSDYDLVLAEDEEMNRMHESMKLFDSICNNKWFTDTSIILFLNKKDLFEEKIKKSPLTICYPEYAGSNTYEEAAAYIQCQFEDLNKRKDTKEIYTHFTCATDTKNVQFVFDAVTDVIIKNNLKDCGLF
TexasRed fluor = Texas Red fluorescence interference in TRb-SRC2 counter-screen; TRb/SRC2 Texas Red total fluorescence interference; Potency, µM (series often up to 106 µM), for inactives: top-dose fluorescence change, negative = quenching; actives 0.29% (n = 280,000); active = well fitted curve in either direction with a large enough effect; inconclusive = small, poorly fitted or top-dose-only effect
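Flags fluorescent or light-absorbing compounds by total fluorescence, S + 2P, at 555 nm excitation and 632 nm emission. Mixture: 20 nM Texas Red SRC2 peptide, 0.6 uM human TRb LBD, 1 uM T3, 5% DMSO; compound exposure 5 h at ambient temperature.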
Tau FP inhib = inhibitors of human tau fibril formation. Potency, µM (highest dose often 57.7 µM), inactives show at the top dose activity, negative = inhibition, usual class: inhibitors. K18 P301L tau heparin fibrillization, Alexa594 FP, 6 h. actives 0.39% (n = 280,000); note: nearly all actives have a fitted effect of over 55% in size
Target sequence (P10636 561-689 P618L limits assumed): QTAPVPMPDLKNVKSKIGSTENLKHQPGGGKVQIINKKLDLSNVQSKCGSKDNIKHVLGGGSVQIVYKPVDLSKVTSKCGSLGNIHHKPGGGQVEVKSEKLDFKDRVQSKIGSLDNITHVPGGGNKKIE
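Heparin (20 uM) drove fibril formation of recombinant tau K18 P301L, 15 uM unlabeled with 0.24 uM Alexa 594 label, for 6 hr at 37 C in 100 mM sodium acetate pH 7. Fluorescence polarization (555/632 nm) read 1 hr after 30 uM ThT.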
Tau ThT inhib = inhibitors of human tau fibril formation, thioflavin T binding; P10636; recombinant tau K18 P301L, heparin-induced fibrillization, ThT fluorescence; Potency, µM (titrated, usually from 57.4 µM), without a hit: at the top dose activity, negative = inhibition, hits mostly inhibitors; actives 2.1% (n = 270,000); AID 1460; note: nearly all actives have a fitted effect of over 55% in size
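Heparin-induced (20 uM) aggregation of recombinant human K18 P301L tau, 15 uM unlabeled with 0.24 uM labeled, pH 7 acetate buffer, 6 hr at 37 C with compound. Fibrils quantified by 30 uM ThT fluorescence after 1 hr ambient incubation.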
Tau fluor counter = counter-screen for tau fibril formation inhibitors; tau K18 P301L Alexa594 fluorescence, heparin fibrillization; Potency, µM (top dose mostly 57.7 µM), without a hit: at the top dose activity change, negative = decrease; actives 0.93% (n = 280,000); note: nearly all actives have a fitted effect of over 55% in size
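Human tau K18 P301L (15 uM unlabeled, 0.24 uM Alexa 594-labeled) in 100 mM sodium acetate pH 7 with 20 uM heparin, 6 hr at 37 C. ThT 30 uM added, 1 hr ambient; Alexa 594 FP and total fluorescence read at 555/632 nm.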
Active calls of the source: *; ? = inconclusive; . = not tested or not shown; ! = not active in a repeat; [ ] = remark or other dose. Most compounds without a hit are left out; they make up all but 3.1% or so of the library. Unless noted, calls come from the whole dose curve; as a rule, active = well fitted curve in the direction sought with a large enough effect; inconclusive = small, poorly fitted or top-dose-only effect, or another doubt; inactive = no such curve, though single readings can be large; an effect the other way counts as inactive or inconclusive. Unless noted, % is set by controls: 0 for no effect and ±100 for the full control effect; potency is the fitted concentration of half-maximal effect.

SMILES	TRb SRC2 PPI	RGS12 GoLoco inh	TexasRed fluor	Tau FP inhib	Tau ThT inhib	Tau fluor counter
CCOc1ccc(C2Nc3cccc4cccc(c34)N2)cc1OC	-9.7%	-5.2%	-8.6%	?	3.55µM*	?
BrC(=C\c1ccccc1)/C=N/N1CCN(c2ccccc2)CC1	7.7%	8.5%	0.6%	?	20µM*	?
COc1ccc(NC(=O)/C=C/c2ccccc2[N+](=O)[O-])c(OC)c1	-3.7%	8.3%	-1.3%	9.9%	12.6µM*	?
COc1ccc(C(=O)N/N=C/c2ccc(OC(=O)c3cccc4ccccc34)c([N+](=O)[O-])c2)cc1	9.5%	2.8%	-0.1%	-1.6%	5.01µM*	?
Cc1ccc(O)c(NC(=O)C2=CC(c3ccco3)=NS(=O)(=O)N2C)c1	-7.4%	.	1.1%	?	8.3%	-20.1%
Cc1[nH]c2c(ccc3ccccc32)c1C1C(CCN)C1(C)C (centres undefined)	-15.3%	13.4%	-4.2%	?	?	15.8µM*[quencher]
COc1cc(/C=N\Nc2nc3ccccc3[nH]2)cc(OC)c1OC	11.6%	14.4%	-1.2%	-2.7%	?	4.7%
CSc1cccc(NC(=O)c2cccc(N3CCCS3(=O)=O)c2)c1	-1.1%	.	-2.4%	-1.8%	-9.9%	-19.4%
CC(C)N=C1SCC(C)(/C=N/O)S1 (centres undefined)	-5.2%	-7.8%	0.3%	?	?	-5.9%
COc1cccc(NS(=O)(=O)c2ccc3[nH]cc(C(=O)NC4CC4)c(=O)c3c2)c1	4.8%	11.3%	1.3%	-18.8%	13.4%	-22.3%
CCCCn1cnc2cc(NCc3ccccc3Cl)ccc21	-23.4%[53 µM]	.	0.0631µM*[quencher]	5.6%	?	?
CN1c2ccccc2C(C)(C)[C@]12C=Cc1cc(O)ccc1O2	5.2%	67.1%	12.8%	-0.7%	22.4µM*	?
CN(C)c1nc(-c2ccc([N+](=O)[O-])cc2)cs1	1.8%	-2.5%	-1.0%	9.6%	12.6µM*	?
CCn1c(C)nc2cc(C(=O)N/N=C/c3ccc(N4CCOCC4)cc3)ccc21	-3.4%	63.3%	3.7%	4.5%	8.91µM*	-20.5%
Nc1nnc(Cc2c[nH]c3ccccc23)s1	-0.4%	7.2%	2.1%	7.8%	?	-25.5%
COc1ccccc1/C=C/c1nc(C#N)c(NCC(C)C)o1	2.1%	.	-5.7%	?	?	?
O=S(=O)(Nc1ccc(-c2ccc(N3CCCC3)nn2)cc1)c1cccc(C(F)(F)F)c1	-8.3%	.	708µM*[quencher]	8.5%	-8.2%	-28.7%
O=[N+]([O-])c1ccc(N=NNc2ccccc2)cc1	4.0%	5.7%	-0.4%	1.5%	8.91µM*	14.1µM*[quencher]
O=C1c2ccccc2-c2cccc(C(=O)N3CCCCC3)c21	2.6%	38.2%	-0.7%	-5.0%	-6.7%	-10.4%
COc1ccc(CNC(=O)CCCn2c(=O)c3cccn3c3cccnc32)cc1	3.7%	.	-1.7%	-14.6%	-12.9%	-23.6%
COc1cc(/C=C2\SC(c3ccc(C)cc3)=NC2=O)cc(OC)c1O	-5.7%	114.6%	-11.6%	?	5.01µM*	?
Oc1ccc(Br)cc1-c1cc(-c2ccc(Cl)cc2)n[nH]1	13.1%	-2.9%	-1.8%	?	?	?
Fc1ccc(CNc2cnccn2)cc1	2.1%	8.2%	-3.0%	0.3%	-2.1%	-2.6%
CCOc1c(CC2C(=O)Nc3ccc(Br)cc32)cccc1OC (centres undefined)	-3.4%	.	-31.9%	-5.5%	-11.4%	-25.4%
NC(=O)COC(=O)c1ccc(Cl)c(S(=O)(=O)N(Cc2ccccc2)c2ccc(Cl)cc2)c1	-0.6%	.	0.8%	?	-16.0%	?
CCOC(=O)c1cccc(NC(=O)N[C@@H](C)C(=O)OC)c1	-7.0%	2.4%	-0.3%	-10.6%	-9.4%	-3.9%
CC(=O)C1=C(O)C(=O)N(c2ccc(S(N)(=O)=O)cc2)C1c1cccc([N+](=O)[O-])c1 (centres undefined)	-0.5%	-7.4%	-4.5%	3.8%	-13.0%	-6.5%
O=C(Nc1ccc2[nH]c(=S)sc2c1)c1ccccc1	0.2%	-6.3%	-1.7%	3.0%	-16.3%	-11.6%
